Our source for the z-score and composite z-score values is PubChem BioAssay.

A short description of assay [1]: resazurin metabolic signal in HepG2 cells – cell-based, resazurin fluorescence, 24 h, PK04 Diversity Set, profiling panel (AID 1172). Further: test concentration not given here. The conditions noted are these: HepG2 viability, higher = more signal. Background: Resazurin is reduced to fluorescent resorufin, in cell work by metabolically active cells.
A short description of assay [2]: budding yeast growth changes without added modifier – OD600, strain BY4716, 24 h, basal condition, primary screen (AID 1173). The conditions noted are these: S. cerevisiae BY4716 growth, OD600, 24 h; higher = more signal, called active from +8 up or from −8 down.
Assay [3] in a line: viability profiling in MM1S myeloma cells – cell-based, resazurin fluorescence, basal, 24 h, PK04 Diversity Set, profiling panel (AID 1174). Further: test concentration not given here. The following applies: higher = more signal, called active from +8 up or from −8 down.
Assay [4] has as its target Dihydroorotate dehydrogenase (quinone), mitochondrial (Plasmodium falciparum (isolate 3D7)) (UniProt Q08210). Put plainly: inhibition of P. falciparum DHODH – biochemical, C-terminal His tag, absorbance 600 nm, primary screen (AID 1175).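 Further: recombinant parasite enzyme with a five histidine tag at its C terminus; test concentration not given here.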 The conditions noted are these: PfDHODH enzyme, DCIP absorbance 600 nm; higher = more signal, called active from +8 up or from −8 down.

Assay [5] can be described thus: inhibition of PAO1 biofilm formation – strain PAO1, LB-PBS medium, absorbance 600 nm, primary screen (AID 1176). Further: test concentration not given here. The following applies: P. aeruginosa PAO1 growth/biofilm, A600, 12 h; higher = more signal.
Assay [6] in a line: growth modulation of vineyard yeast isolate – strain RM11-1a, OD600, basal, 24 h, primary screen (AID 1177).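 Further: cultures grown under basal conditions with no added stressor; test concentration not given here.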 The conditions noted are these: S. cerevisiae RM11-1a growth, OD600, 24 h; higher = more signal, called active from +8 up or from −8 down.
Assay [7] can be described thus: growth of efflux-deficient E. coli DRC39 – strain DRC39, OD650, 24 h, E. coli filamentation inducers, primary screen (AID 1178).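 Further: growth measured as culture turbidity by optical density at 650 nm; test concentration not given here.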 The conditions noted are these: E. coli DRC39 acrAB, higher = more signal, called active from +8 up or from −8 down.
Assay [8] is described as follows: growth of efflux-deficient E. coli DRC39 – strain DRC39, OD650, 48 h, E. coli filamentation inducers, primary screen (AID 1179).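 Further: screen aims at cell division blockers that make cells filament.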 The conditions noted are these: E. coli DRC39 delta-acrAB growth, higher = more signal, called active from +8 up or from −8 down.
Assay [9] is described as follows: viability profiling in RPMI8226 myeloma cells – cell-based, resazurin fluorescence, basal, 24 h, PK04 Diversity Set, profiling panel (AID 1180).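 Further: RPMI8826 multiple myeloma cell line at 5000 cells per well; test concentration not given here.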 The following applies: higher = more signal.
In assay [10] the target is E3 ubiquitin-protein ligase XIAP (Homo sapiens) (UniProt P98170). The assay is described as follows: small molecules binding XIAP protein – biophysical, small-molecule microarray, fluorescence 635 nm, primary screen (AID 1181).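 Further: score merges 667 nm emission and signal to noise over triplicate slides.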 The following applies: higher = more signal.

Calls of active or inactive are those of the source. Unless noted, how the calls were made is not given here.

E3 ubiquitin-protein ligase XIAP (Homo sapiens), sequence (P98170 whole entry, looked up): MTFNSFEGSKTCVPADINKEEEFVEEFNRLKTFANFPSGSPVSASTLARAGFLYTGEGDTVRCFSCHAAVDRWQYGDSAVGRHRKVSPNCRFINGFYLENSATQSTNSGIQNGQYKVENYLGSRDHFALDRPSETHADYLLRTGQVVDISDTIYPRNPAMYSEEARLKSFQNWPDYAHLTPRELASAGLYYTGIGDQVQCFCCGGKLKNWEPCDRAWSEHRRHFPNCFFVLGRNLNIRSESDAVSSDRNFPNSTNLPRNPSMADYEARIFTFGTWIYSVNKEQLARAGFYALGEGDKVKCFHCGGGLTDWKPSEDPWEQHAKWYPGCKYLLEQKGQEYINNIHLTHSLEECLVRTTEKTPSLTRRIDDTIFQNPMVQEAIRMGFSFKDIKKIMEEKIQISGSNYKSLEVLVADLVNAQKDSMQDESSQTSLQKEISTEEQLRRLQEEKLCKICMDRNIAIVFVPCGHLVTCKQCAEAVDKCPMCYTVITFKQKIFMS
Dihydroorotate dehydrogenase (quinone), mitochondrial (Plasmodium falciparum (isolate 3D7)), sequence (Q08210 whole entry, looked up): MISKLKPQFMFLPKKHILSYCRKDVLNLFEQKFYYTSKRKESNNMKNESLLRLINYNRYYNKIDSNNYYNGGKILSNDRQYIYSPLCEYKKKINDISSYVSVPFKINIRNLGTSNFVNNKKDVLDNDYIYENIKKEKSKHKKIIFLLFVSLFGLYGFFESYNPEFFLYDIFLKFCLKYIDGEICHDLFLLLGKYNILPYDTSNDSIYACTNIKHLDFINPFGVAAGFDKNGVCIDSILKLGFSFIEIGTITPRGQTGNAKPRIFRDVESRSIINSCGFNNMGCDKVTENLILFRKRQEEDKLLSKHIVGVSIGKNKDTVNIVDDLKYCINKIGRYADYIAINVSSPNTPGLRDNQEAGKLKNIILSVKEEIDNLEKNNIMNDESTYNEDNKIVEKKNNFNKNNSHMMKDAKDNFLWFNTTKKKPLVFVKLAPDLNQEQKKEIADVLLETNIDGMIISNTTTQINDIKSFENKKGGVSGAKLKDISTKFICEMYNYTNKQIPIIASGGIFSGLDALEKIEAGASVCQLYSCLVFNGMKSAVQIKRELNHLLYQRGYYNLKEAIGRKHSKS

`CC(=O)N1Cc2ccccc2C[C@@]2(N=C(c3ccc(OCCCO)cc3)O[C@H]2c2ccccc2)C1=O`: the z-score was -1.33 in assay [1]; -2.24 (inactive) in assay [2]; -4.82 (inactive) in assay [3]; 1.76 (inactive) in assay [5]; 0.372 (inactive) in assay [6]; 1.62 (inactive) in assay [7]. Besides, the z-score was 1.4 (inactive) in [8] and -4.8 in [9]. In addition, the composite z-score in [4] was -0.847 (inactive); in assay [10] it was 0.0651.

For the molecule `O=C1[C@H]2C=C(Br)[C@H](C[C@@H]2OCCOCCO)[C@@]12CO2`, the z-score in assay [1] was -0.0029; in assay [2], 1.2 (inactive); in [3], -0.478 (inactive); in assay [5], 0.379 (inactive); in assay [6], 1.4 (inactive); in assay [7], -0.308 (inactive). Also, the z-score is -1.05 (inactive) in [8] and -0.608 in [9]. Further, the composite z-score was 0.857 (inactive) in assay [4] and -0.201 in [10].

Consider `O=C1O[C@@H](c2ccccc2)[C@@H](c2ccccc2)N2[C@@H](c3ccccc3OCCO)[C@]3(C(=O)Nc4ccc(C#CC5(O)CCCCCC5)cc43)[C@@H](C(=O)NC[C@H](O)c3ccccc3)[C@H]12`, for which the z-score in assay [1] is -2.02; in assay [2], 0.934 (inactive); in [3] it was -7.38 (inactive); in [5] it was 1.66 (inactive); in assay [6], 2.41 (inactive); in assay [7] it was -0.0933 (inactive). The z-score in assay [8] is -0.0241 (inactive); in assay [9] it was -7.19. Besides, the values for the composite z-score in assay [4] and in assay [10] were -0.516 (inactive) and 0.0264, respectively.

For the molecule `O=C1C[C@@](C(=O)O)(c2ccc([N+](=O)[O-])cc2)[C@@H](c2ccc(CO)cc2I)N1C1CCCCC1`, the z-score is 0.0536 in assay [1]; -5.06 (inactive) in assay [2]; -1.62 (inactive) in [3]; 1.16 (inactive) in assay [5]; -1.01 (inactive) in assay [6]; 1.39 (inactive) in assay [7]. Further, the figures for the z-score in assay [8] and in [9] were 0.466 (inactive) and -1.57, respectively. The composite z-score is -1.68 (inactive) in [4] and -0.289 in assay [10].

With `COC(=O)[C@@]1(Cc2ccc(F)cc2)[C@H]2c3cc(C(=O)N(C)C)n(CCCNc4ccc(C(F)(F)F)cc4Cl)c3C[C@H]2CN1C(=O)c1ccccc1`, the z-score in assay [1] was -0.591; in assay [2] it was 1.28 (inactive); in assay [3], -1.98 (inactive); in assay [5], 0.439 (inactive); in assay [6], 0.482 (inactive); in [7] it was -0.0949 (inactive). Further, the z-score in assay [8] was 0.29 (inactive); in [9] it was -3.88. The composite z-score in [4] is -0.0269 (inactive); in assay [10] it was 0.143.

As to `CC[C@@H]1C=C(C(=O)O)[C@H](c2ccc(C(C)C)cc2)N1S(=O)(=O)c1ccc(C)cc1`, the z-score was -0.892 in assay [1]; -1.01 (inactive) in assay [2]; -0.725 (inactive) in assay [3]; 0.16 (inactive) in assay [5]; -1.27 (inactive) in assay [6]; -0.862 (inactive) in [7]. Moreover, the z-score in assay [8] was 0.133 (inactive); in [9], -2.23. The composite z-score in assay [4] was -0.976 (inactive); in [10], 0.198.

Take `CN1C(=O)C2C(C1=O)C1C=C(c3ccc(CO)cc3)C2C(C2CC2)N1Cc1sc2ccccc2c1Cl` (stereo not given): the z-score in [1] is 0.0076; in assay [2] it was -1.82 (inactive); in assay [3], -5.41 (inactive); in assay [5] it was 0.255 (inactive); in [6], 1.2 (inactive); in assay [7] it was 0.225 (inactive). In addition, the z-score in [8] was 0.0618 (inactive); in assay [9] it was -3.3. Besides, the composite z-score in [4] is -1.46 (inactive); in [10] it was 0.262.

Regarding `[N-]=[N+]=NCc1ccccc1[C@@H]1OC(c2ccc(OCCCO)cc2)=N[C@]1(Cc1ccccc1)C(=O)O`, the z-score in assay [1] is 1.18; in assay [2], -3.03 (inactive); in assay [3], 0.615 (inactive); in assay [5] it was 0.466 (inactive); in [6], 0.703 (inactive); in assay [7], 0.305 (inactive). For the same molecule, the figures for the z-score in [8] and in assay [9] were -0.108 (inactive) and 0.469, respectively. Further, the composite z-score in [4] is -0.101 (inactive); in [10] it was -0.0731.

`COC(=O)[C@@]1(Cc2ccc(F)cc2)[C@H]2c3cc(C(=O)N(C)C)n(Cc4ccccn4)c3C[C@H]2CN1C(=O)c1ccccc1`: the z-score in assay [1] is 1.15; in [2], 0.0864 (inactive); in assay [3] it was 0.548 (inactive); in assay [5], -0.126 (inactive); in assay [6] it was -0.319 (inactive); in [7], -0.389 (inactive). Further, the z-score in [8] is -0.42 (inactive); in assay [9], 0.35. Also, the composite z-score in assay [4] was -0.171 (inactive); in assay [10] it was 0.332.

`O=[N+]([O-])c1ccc(C[n+]2ccc(CCCO)cc2)o1`: the z-score in assay [1] was -1.32; in assay [2], -7.77 (inactive); in assay [3], -1.27 (inactive); in [5] it was 0.0214 (inactive); in [6] it was 0.379 (inactive); in assay [7], -1.4 (inactive). Also, the z-score is -0.841 (inactive) in assay [8] and -0.211 in [9]. The composite z-score in assay [4] is 0.403 (inactive); in [10], 0.905.

In the case of `O=C1O[C@H](c2ccccc2)[C@H](c2ccccc2)N2[C@H]1[C@@H](C(=O)N1CCCCCCC1)[C@]1(C(=O)Nc3ccc(C#CC4=CCCCC4)cc31)[C@H]2c1ccc(O)cc1`, the z-score in assay [1] was 0.693; in assay [2], -0.63 (inactive); in assay [3] it was -0.693 (inactive); in [5], 0.485 (inactive); in assay [6] it was -0.668 (inactive); in assay [7], -0.182 (inactive). Moreover, the z-score was -1.53 (inactive) in [8] and -0.0437 in assay [9]. Besides, the composite z-score in assay [4] is -0.744 (inactive); in [10], 3.33.

Take `CC(C)C(=C=CC[C@H](O)c1ccccc1OCCO)CCO`: the z-score in assay [1] is -0.457; in assay [2] it was -1.39 (inactive); in assay [3], -0.0976 (inactive); in assay [5] it was 1.17 (inactive); in assay [6], 0.0589 (inactive); in assay [7], -0.235 (inactive). Also, the z-score in [8] was -0.153 (inactive); in [9], 0.217. The results for the composite z-score in assay [4] and in assay [10] were -0.757 (inactive) and -0.23, respectively.

With `CCCNC(=O)[C@@]1(C)c2ccccc2C(=O)N(Cc2cc(F)cc(C(F)(F)F)c2)[C@H]1c1ccc(CO)cc1`, the z-score in assay [1] is 1.08; in [2] it was -0.769 (inactive); in assay [3], 1.16 (inactive); in assay [5], -0.164 (inactive); in assay [6], 0.196 (inactive); in [7] it was 0.249 (inactive). The values for the z-score in assay [8] and in assay [9] were 0.113 (inactive) and 1.63, respectively. In addition, the composite z-score in assay [4] is 0.134 (inactive); in assay [10] it was -0.181.
